PubChem BioAssay AID1259415 (National Center for Advancing Translational Sciences (NCATS), 2018)
Where “and” joins values, the source holds several entries; their conditions need not be identical. Equal values may be shown once. In all, about 410,000 compounds went through this assay and about 18,000 (4.4%) were called active. Roughly 7% stayed inconclusive and do not appear here. The sample holds actives, similar compounds and a random draw of the others, so the mix is not that of the screen. Cut-off read from the data, not from the text of the source: active = activity change below about -60%; inconclusive = no clear call, values can overlap the other calls; inactive = above about -39%.

test: qHTS Assay for inhibitors of the human cytomegalovirus (HCMV); settings: HFF cells, HCMV-luciferase reporter, 72 h; at 57.5 µM; hits give low values
Outline: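 Two compound doses tested in HFFs infected with HCMV-luciferase, MOI 1 PFU/cell, 72 h at 37C. Lysate luminescence read with OneGlo; data normalized against buffer-only and 10uM Salinomycin inhibitor controls.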
% is set by controls: 0 for no effect and ±100 for the full control effect.

SMILES	activity change, negative = inhibition
O=C(c1ccccc1F)N1CCC(c2nc3c(nnn3Cc3cccc(F)c3)c(=O)[nH]2)CC1	67.9% (inactive)
COc1ccc(/C=C/C(=O)Nc2ccc(C)cc2)cc1S(=O)(=O)N1CCOCC1	-73.1% (active)
CC(C)C(C)(C#N)NC(=O)CSc1nncn1-c1ccccc1 (centres undefined)	-23% (inactive)
N=c1n(CCc2ccccc2)c2ccccc2n1Cc1ccccc1F	-70.6% (active)
COc1ccc(NC(=O)C(CC(C)C)NS(=O)(=O)c2ccc3c(c2)CCN3C(C)=O)cc1OC (centres undefined)	-16% (inactive)
Cc1cc(-c2ccc(S(=O)(=O)N3CCc4ccccc4C3)s2)on1	-77.4% (active)
O=C(COC(=O)Cc1ccccc1F)NCCc1ccccc1	106% (inactive)
CCOC(=O)C1CCN(C(c2ccc(F)cc2)c2sc3nc(-c4ccco4)nn3c2O)CC1 (centres undefined)	2.65% (inactive)
Cc1ccccc1CN1C[C@@H]2C[C@@H](c3cn(C)nc3-c3ccccc3)N3CCC[C@@]23C1=O	32.8% (inactive)
COc1ccccc1N1CCN(c2ncnc3onc(-c4cccc(Cl)c4)c23)CC1	10.1% (inactive)
CCOc1cc2[nH]c(=S)n(Cc3ccc(C(=O)N4CCN(C)CC4)cc3)c(=O)c2cc1OCC	-95.9% (active)
CCOC(=O)c1sc(-c2cccc([N+](=O)[O-])c2)cc1N	0.0939% (inactive)
Cc1ccc(Cn2c(=O)n(CCCC(=O)NCc3ccccc3Cl)c(=O)c3ccccc32)cc1	20.2% (inactive)
CCCCN=C(N)/C(C(=O)OCC)=C(\O)c1ccc(OC)cc1	-26.4% (inactive)
CC(C)(C)C(=O)COC(=O)c1cc(S(=O)(=O)N2CCCCC2)ccc1N1CCOCC1	-11.9% (inactive)
COc1ccc(/C=N/Nc2ccccc2C(=O)O)cc1	-64.5% (active)
CC(C)c1ccc(S(=O)(=O)N2CCN(C(=O)c3ccc(N4CCCC4)c([N+](=O)[O-])c3)CC2)cc1	-16.3% (inactive)
CCc1ccc(S(=O)(=O)n2ccnc2)cc1	-4.04% (inactive)
Cn1c(CCN2CCN(c3ccccn3)CC2)nc2cc(NS(=O)(=O)c3ccc(F)cc3)ccc21	-85.1% (active)
O=C(NCc1cc(F)cc(C(F)(F)F)c1)C1CCC(=O)N(C2CCCC2)C1 (centres undefined)	8.32% (inactive)
CCOc1ccc(Nc2ncnc3scc(-c4ccc(OC)cc4)c23)cc1	-22.6% (inactive)
Cc1cccc(N(Cc2ccccc2)C(=O)c2ccccc2F)c1	1.73% (inactive)
O=C(COc1ccccc1F)OCc1cc(=O)n2nc(C3CCCCC3)sc2n1	11.6% (inactive)

SMILES	activity change, negative = inhibition
CCCOc1cccc(C(=O)Nc2cccc(NC(=O)c3ccc(C(C)(C)C)cc3)c2)c1	50.3% (inactive)
COc1ccc(CNC(=O)CS(=O)Cc2nc(-c3cccc(C)c3)oc2C)cc1 (centres undefined)	-7.8% (inactive)
O=C(NCCCO)C(=O)Nc1c2c(nn1-c1ccc(F)cc1)CSC2	-5.08% (inactive)
Cc1nn(-c2nc(-c3ccccc3)cc(C(F)(F)F)n2)c(C)c1Cl	-14.9% (inactive)
CCCCC12CN3CC(C)(CN(C1)C3c1ccc(O)c(OC)c1)C2=O (centres undefined)	4.32% (inactive)
Cc1ccccc1NC(=O)c1c(NC(=O)c2ccccc2F)sc2c1CCC(C)C2 (centres undefined)	-1.03% (inactive)
CCOc1ccc(CCNC(=O)COC(=O)CCS(=O)(=O)c2ccc(C)cc2)cc1OCC	55.9% (inactive)
CCc1cccc(NC(=O)c2cnc(N3CCOCC3)c3ccccc23)c1	10.1% (inactive)
COc1ccc(NC(=O)C2CCCN(S(=O)(=O)c3c(C)[nH]c(=O)[nH]c3=O)C2)c(OC)c1 (centres undefined)	10.4% (inactive)
CC1(C(=O)NS(=O)(=O)c2ccccc2)CCN1C(=O)C/C=C/c1ccccc1 (centres undefined)	19.5% (inactive)
Cc1[nH]n(-c2ccccc2)c(=O)c1/C=N/NC(=O)c1ccoc1C	-99.7% (active)
CC(=O)Nc1cc(-c2ccc(N3CCN(C)CC3)cc2)cn2c(-c3ccc(F)cc3)cnc12	-75.2% (active)
COc1ccc(-c2noc(CSc3nc(C)cc(=O)[nH]3)n2)cc1OC	14.1% (inactive)
CC1CCN(CCCNC(=O)CN2C(=O)CSc3ccc(S(=O)(=O)N4CCCCC4)cc32)CC1	16.9% (inactive) and -5.47% (inactive)
COc1ccc(NS(=O)(=O)c2ccc(NC(C)=O)cc2)cc1OC	-79.8% (active)
COc1ccc(N2CCN(c3ccc([N+](=O)[O-])nc3)CC2)cc1	-29.8% (inactive)
CC1CN(CCOc2ccccc2[N+](=O)[O-])CC(C)O1 (centres undefined)	-21.7% (inactive)
CC(C)(C)OC(=O)N1CCC(c2c(C(=O)N3CCc4ccccc4C3)cnn2-c2ccc(F)cc2)CC1	6.95% (inactive)
CC(=O)N1CCc2c(sc(NC(=O)CCS(=O)(=O)c3ccccc3)c2C#N)C1	-99.8% (active)
N#Cc1cc([N+](=O)[O-])ccc1NCC1CCCO1 (centres undefined)	11.1% (inactive)
Cc1[nH]c(C)c(S(=O)(=O)N2CCN(c3cccc(C(F)(F)F)c3)CC2)c1C(=O)N1CCCC1	-9.51% (inactive)
COc1ccc(-c2nc3ccccc3c(=O)n2CCc2ccc(O)cc2)cc1	-62% (active)
COc1ccc(CCNc2nc(-c3ccc(F)cc3)cc(C(F)(F)F)n2)cc1OC	-24.7% (inactive)

SMILES	activity change, negative = inhibition
Cc1ccccc1NC(=O)Cn1c(=O)n(CC2CCC(C(=O)NCCc3ccccc3)CC2)c(=O)c2ccccc21 (centres undefined)	16.2% (inactive)
CCCC1=Nc2cc(C(=O)NCc3ccco3)ccc2Sc2ccccc21	-69.1% (active)
O=C(CN(Cc1ccccc1)C(=O)CCC(=O)Nc1ccccn1)NCCc1ccccc1	18.2% (inactive)
Cc1ccc(S(=O)(=O)Nc2ccc(F)c(S(=O)(=O)N3CCOCC3)c2)cc1	11.9% (inactive)
O=S(=O)(NCCc1ccc(F)cc1)c1cccc2cccnc12	-31.1% (inactive)
NC1=NC(c2cc(F)cc(F)c2)n2c(nc3ccccc32)N1 (centres undefined)	-1.84% (inactive)
COc1ccc(CC(=O)Nc2nnc3n2CCS3)cc1OC	1.77% (inactive)
Cc1ccc(NS(=O)(=O)c2ccc3c(c2)CC(=O)N3)cc1Cl	7.34% (inactive)
COc1ccc(NC(=O)c2cc3cc(C)ccc3n2C)cc1	5.58% (inactive)
Cn1c(SCC(=O)N2CCCc3ccccc32)ncc(C(=O)Nc2ccc(F)cc2)c1=O	-28.8% (inactive)
CCOC(=O)c1cc(NC(=O)c2ccc(F)cc2)c(=O)n2c1oc1ccccc12	-11.8% (inactive)
O=C(c1ccc(Cl)cc1)N1N=C(c2ccccn2)CC1(O)C(F)(F)F (centres undefined)	-98.8% (active)
CCOC(=O)C1CCCN(C(=O)c2sc3nc(C)nc(N4CCOCC4)c3c2C)C1 (centres undefined)	-14% (inactive)
CCC(Sc1nnc(-c2ccc(OC)cc2)c(-c2ccc(OC)cc2)n1)C(=O)NC1CCCCC1 (centres undefined)	5.23% (inactive)
CCC(C)NCCOCCOc1ccc(Br)cc1C (centres undefined)	-37.4% (inactive)
COc1ccccc1CC(NC(C)=O)C(=O)NC1CCN(C(=O)Nc2ccccc2Cl)CC1 (centres undefined)	0.54% (inactive)
CC(=O)N1Cc2cc(C(=O)NCc3cccc(F)c3)nc(-c3cccc(C4=CCCCC4)c3)c2[C@H]1CCO	3.64% (inactive)
c1ccc2cc(CCCc3cc4ccccc4cn3)ncc2c1	-18.2% (inactive)
O=C(Cn1cc(SCc2ccccc2)c2ccccc21)N1CCCCC1	-27.6% (inactive)
COc1ccc(S(=O)(=O)NCc2ccc(C(=O)N(C)Cc3ccco3)cc2)cc1	-13.3% (inactive)
Cc1cccc(Cn2c(=O)n(CCC(=O)NCCc3ccc(Cl)cc3)c(=O)c3sccc32)c1	-10.1% (inactive)
Cc1ccc(C(=O)Nc2nc(N)n(-c3ccccc3)n2)cc1	68.4% (inactive)
Cc1ccc(N(Cc2ccccc2O)C(=O)c2ccccc2F)cc1	-8.68% (inactive)

SMILES	activity change, negative = inhibition
COc1cc(OC)cc(C(=O)N[C@H](C(=O)OCC(=O)NC(C)c2ccccc2)C(C)C)c1 (some centres undefined)	-6.95% (inactive)
COC(=O)c1ccc(NC(=O)CCc2c(C)nc3c(c(C)nn3-c3ccc(C)cc3)c2C)cc1	-19.7% (inactive)
COc1cc(Br)c(-c2sc(Nc3ccccc3)n[n+]2-c2ccccc2)cc1OC	25.2% (inactive)
C=CC[n+]1c(-c2ccc(C)cc2)csc1NNC(=O)Nc1ccccc1	-69.2% (active)
Cc1ccc2c(c1)-c1c(cnn1CC(=O)Nc1ccccc1C#N)CO2	-27.6% (inactive)
CCCC12CN3CC(C)(CN(C1)C3c1ccccc1Cl)C2=O (centres undefined)	1.49% (inactive)
S=C(NCC1COc2ccccc2O1)Nc1ccc(Br)cc1 (centres undefined)	-67.8% (active)
O=C(c1ccc2c(c1)N(Cc1ccc(F)cc1)C(=O)c1ccccc1S2(=O)=O)N1CCN(c2ccccn2)CC1	-76.7% (active) and -91.8% (active)
COc1ccc(NC(=O)c2ccc3oc(=O)c(S(=O)(=O)c4ccc(F)cc4)cc3c2)c(OC)c1	10.2% (inactive)
CC(C)Oc1ccccc1C(=O)NC(CO)C(=O)O (centres undefined)	0.22% (inactive)
Cc1nc(Nc2ccc(S(=O)(=O)N3CCCC3)cc2)c2nnn(Cc3ccccc3)c2n1	-1% (inactive)
Cc1cccc(C(=O)Nc2ccc(-c3nc4ncccc4o3)cc2C)c1	24.6% (inactive)
CC1=CC(=Cc2sc3ccccc3[n+]2C)C=C(C)O1	-100% (active)
Cn1nnnc1SCCCNCc1cccc(OCc2ccc(Cl)cc2)c1	12.4% (inactive)
COc1ccc(CCNC(=O)CCCCn2c(=O)c3ccccc3n(Cc3ccccc3C)c2=O)cc1OC	-31.9% (inactive)
CCCCN(CC)CCCNC(=O)CS(=O)(=O)Cc1nc(-c2cccc(OC)c2)oc1C	29.6% (inactive)
CN(CC(=O)Nc1ccccc1Cl)C(=O)COc1cccc2c1OC(C)(C)C2	-11.1% (inactive)
O=C(CSc1n[nH]c(-c2ccccc2)n1)N1CCCCC1	61.5% (inactive)
Cc1ccc(S(=O)(=O)N(C)C)cc1NC(=O)c1ccc(-n2cncn2)c([N+](=O)[O-])c1	-7.42% (inactive)
CC1(C)OC(=O)C2=C(C[C@@H](C3CC3)O[C@H]2c2ccc(Cl)cc2)O1	-11.9% (inactive)
